# Only a selection was taken, and the strongest signals are over-represented in it overall.
# B1: Epa7 (Candida glabrata), Q6DTM6_CANGB (protein)
# chain: MGSSHHHHHHSSGLVPRGSHMKDDYSSFLSNNNLGWTDPTEFPLGCSPNVTTPKNGLSMELYSYDLRKNGSYPCWDAAYLDPNYPRTGYKSHRLLAKVDGVTGNINFYYHATKGCTPEIDHLPASYNYPKPLTMTNFTMLLYGYFKPKVTGYHTFTISADDLLFVNFGAGNAFDCCKRESSADDFGNYQAYAVWGSQTAKDDLTVHLDAGLYYPIRIFFNNREYDAELSLTLKTESDSNPVIDFSDYFYSFDDTKDGCPGLVSYDTS
# Experiments:
# Assay in all cases: glycan array binding signal (z-score within array); higher = stronger binding
# Conditions in all cases: glycan notation: IUPAC condensed, linker removed
# Fuc(a1-2)Gal(b1-3)GalNAc = target: Fuc(a1-2)Gal(b1-3)GalNAc
# Summary of the method: (§1)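 The binding signal is a Z-score computed within each array. Data were drawn from 3228 arrays in the Consortium for Functional Glycomics database, restricted to those with a known protein sequence. Scores were averaged over arrays of the same protein sequence at different concentrations or buffers, and over linkers, and negative values can be taken as non-binding.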
# [1] = target: Fuc(a1-2)Gal(b1-3)GalNAc(b1-4)[Neu5Ac(a2-3)]Gal(b1-4)Glc
# Summary of the method: as §1
# [2] = target: Fuc(a1-2)Gal(b1-3)GlcNAc(b1-3)[Neu5Ac(a2-6)Gal(b1-4)GlcNAc(b1-6)]Gal(b1-4)Glc
# Summary of the method: as §1
# [3] = target: Fuc(a1-2)Gal(b1-4)GlcNAc(b1-3)Gal(b1-4)GlcNAc(b1-3)Gal(b1-4)GlcNAc
# Summary of the method: as §1
# [4] = target: Fuc(a1-2)Gal(b1-4)GlcNAc(b1-3)[Fuc(a1-2)Gal(b1-4)GlcNAc(b1-6)]GalNAc
# Summary of the method: as §1
# [5] = target: Fuc(a1-2)Gal(b1-4)[Fuc(a1-3)]GlcNAc(b1-3)GalNAc
# Summary of the method: as §1
# [6] = target: Fuc(a1-2)Gal6S(b1-4)GlcNAc
# Summary of the method: as §1
# Fuc(a1-2)[Gal(a1-3)]Gal = target: Fuc(a1-2)[Gal(a1-3)]Gal
# Summary of the method: as §1
# [7] = target: Fuc(a1-2)[Gal(a1-3)]Gal(b1-4)GlcNAc(b1-2)Man(a1-3)[Fuc(a1-2)[Gal(a1-3)]Gal(b1-4)GlcNAc(b1-2)Man(a1-6)]Man(b1-4)GlcNAc(b1-4)[Fuc(a1-6)]GlcNAc
# Summary of the method: as §1
# [8] = target: Fuc(a1-2)[Gal(a1-3)]Gal(b1-4)GlcNAc(b1-3)[Fuc(a1-2)[Gal(a1-3)]Gal(b1-4)GlcNAc(b1-6)]GalNAc
# Summary of the method: as §1
# [9] = target: Fuc(a1-2)[GalNAc(a1-4)]Gal(b1-4)GlcNAc
# Summary of the method: as §1
# [10] = target: Fuc(a1-3)[Gal(b1-4)]GlcNAc(b1-3)GalNAc
# Summary of the method: as §1
# [11] = target: Gal(a1-3)Gal(b1-4)[Fuc(a1-3)]GlcNAc
# Summary of the method: as §1
# Gal(b1-3)Gal = target: Gal(b1-3)Gal
# Summary of the method: as §1
# Gal(b1-3)Gal(b1-4)GlcNAc = target: Gal(b1-3)Gal(b1-4)GlcNAc
# Summary of the method: as §1
# [12] = target: Gal(b1-3)GalNAc(a1-3)[Fuc(a1-2)]Gal(b1-4)Glc
# Summary of the method: as §1
# [13] = target: Gal(b1-3)GalNAc(a1-3)[Fuc(a1-2)]Gal(b1-4)GlcNAc
# Summary of the method: as §1
# Gal(b1-3)GalNAc(b1-3)Gal = target: Gal(b1-3)GalNAc(b1-3)Gal
# Summary of the method: as §1
# [14] = target: Gal(b1-3)GalNAc(b1-3)Gal(a1-4)Gal(b1-4)Glc
# Summary of the method: as §1
# [15] = target: Gal(b1-3)GalNAc(b1-4)Gal(b1-4)Glc
# Summary of the method: as §1
# [16] = target: Gal(b1-3)GalNAc(b1-4)[Neu5Ac(a2-3)]Gal(b1-4)Glc
# Summary of the method: as §1
# Gal(b1-3)GlcNAc = target: Gal(b1-3)GlcNAc
# Summary of the method: as §1
# [17] = target: Gal(b1-3)GlcNAc(b1-3)Gal(b1-3)GlcNAc
# Summary of the method: as §1
# [18] = target: Gal(b1-3)[GlcNAc(b1-6)]GalNAc
# Summary of the method: as §1
# [19] = target: Gal(b1-3)[Neu5Ac(a2-6)]GalNAc
# Summary of the method: as §1
# Gal(b1-4)Glc = target: Gal(b1-4)Glc
# Summary of the method: as §1
# [20] = target: Gal(b1-4)GlcNAc(b1-3)Gal(b1-3)GlcNAc
# Summary of the method: as §1
# [21] = target: Gal(b1-4)GlcNAc(b1-3)Gal(b1-4)GlcNAc(b1-3)Gal(b1-4)GlcNAc(b1-3)Gal(b1-4)GlcNAc(b1-3)Gal(b1-4)GlcNAc(b1-2)[Gal(b1-4)GlcNAc(b1-3)Gal(b1-4)GlcNAc(b1-3)Gal(b1-4)GlcNAc(b1-3)Gal(b1-4)GlcNAc(b1-3)Gal(b1-4)GlcNAc(b1-6)]Man(a1-6)[Gal(b1-4)GlcNAc(b1-3)Gal(b1-4)GlcNAc(b1-3)Gal(b1-4)GlcNAc(b1-3)Gal(b1-4)GlcNAc(b1-3)Gal(b1-4)GlcNAc(b1-2)Man(a1-3)]Man(b1-4)GlcNAc(b1-4)[Fuc(a1-6)]GlcNAc
# Summary of the method: as §1
# [22] = target: Gal(b1-4)GlcNAc(b1-3)[Gal(b1-4)GlcNAc(b1-6)]GalNAc
# Summary of the method: as §1
# [23] = target: Gal(b1-4)GlcNAc(b1-6)Gal(b1-4)GlcNAc
# Summary of the method: as §1
# [24] = target: Gal(b1-4)GlcNAc(b1-6)[Gal(b1-3)]GlcNAc
# Summary of the method: as §1
# Gal6P(b1-4)GlcNAc = target: Gal6P(b1-4)GlcNAc
# Summary of the method: as §1
# GalNAc(b1-3)Gal = target: GalNAc(b1-3)Gal
# Summary of the method: as §1
# [25] = target: GalNAc(b1-3)Gal(a1-4)Gal(b1-4)GlcNAc
# Summary of the method: as §1
# GalNAc(b1-4)Gal(b1-4)Glc = target: GalNAc(b1-4)Gal(b1-4)Glc
# Summary of the method: as §1
# [26] = target: GlcNAc(a1-4)Gal(b1-4)GlcNAc(b1-3)Gal(b1-4)Glc
# Summary of the method: as §1
# [27] = target: GlcNAc(a1-4)Gal(b1-4)GlcNAc(b1-3)Gal(b1-4)GlcNAc(b1-3)Gal(b1-4)GlcNAc
# Summary of the method: as §1
# [28] = target: GlcNAc(b1-2)Gal(b1-3)GalNAc
# Summary of the method: as §1
# [29] = target: GlcNAc(b1-2)Man(a1-3)[GlcNAc(b1-2)Man(a1-6)]Man(b1-4)GlcNAc(b1-4)[Fuc(a1-6)]GlcNAc
# Summary of the method: as §1
# GlcNAc(b1-3)Fuc = target: GlcNAc(b1-3)Fuc
# Summary of the method: as §1
# [30] = target: GlcNAc(b1-3)Gal(b1-4)GlcNAc(b1-3)[GlcNAc(b1-3)Gal(b1-4)GlcNAc(b1-3)]GalNAc
# Summary of the method: as §1
# GlcNAc(b1-3)Man = target: GlcNAc(b1-3)Man
# Summary of the method: as §1
# GlcNAc(b1-4)GlcNAc = target: GlcNAc(b1-4)GlcNAc
# Summary of the method: as §1
# [31] = target: Neu5Ac(a2-3)Gal(b1-3)GalNAc(b1-4)[Neu5Ac(a2-8)Neu5Ac(a2-3)]Gal(b1-4)Glc
# Summary of the method: as §1
# [32] = target: Neu5Ac(a2-3)Gal(b1-3)GlcNAc(b1-3)Gal(b1-3)GlcNAc
# Summary of the method: as §1
# [33] = target: Neu5Ac(a2-3)Gal(b1-3)GlcNAc(b1-3)GalNAc
# Summary of the method: as §1
# [34] = target: Neu5Ac(a2-3)Gal(b1-3)[Fuc(a1-4)]GlcNAc(b1-3)Gal(b1-3)[Fuc(a1-4)]GlcNAc
# Summary of the method: as §1
# [35] = target: Neu5Ac(a2-3)Gal(b1-3)]Neu5Ac(a2-3)Gal(b1-4)]GlcNAc
# Summary of the method: as §1
# Neu5Ac(a2-3)Gal(b1-4)Glc = target: Neu5Ac(a2-3)Gal(b1-4)Glc
# Summary of the method: as §1
# [36] = target: Neu5Ac(a2-3)Gal(b1-4)[Fuc(a1-3)]GlcNAc(b1-3)Gal(b1-4)GlcNAc
# Summary of the method: as §1
# Neu5Ac(a2-6)Gal = target: Neu5Ac(a2-6)Gal
# Summary of the method: as §1
# [37] = target: Neu5Ac(a2-6)Gal(b1-4)GlcNAc(b1-2)[Neu5Ac(a2-6)Gal(b1-4)GlcNAc(b1-4)]Man(a1-3)[GlcNAc(b1-4)][Neu5Ac(a2-6)Gal(b1-4)GlcNAc(b1-2)[Neu5Ac(a2-6)Gal(b1-4)GlcNAc(b1-6)]Man(a1-6)]Man(b1-4)GlcNAc(b1-4)GlcNAc
# Summary of the method: as §1
# [38] = target: Neu5Ac(a2-6)Gal(b1-4)GlcNAc(b1-3)Gal(b1-4)GlcNAc
# Summary of the method: as §1
# [39] = target: Neu5Ac(a2-6)Gal(b1-4)GlcNAc(b1-6)[Gal(b1-3)]GalNAc
# Summary of the method: as §1
# [40] = target: Neu5Ac(a2-6)Gal(b1-4)GlcNAc6S
# Summary of the method: as §1
# [41] = target: Neu5Ac(a2-8)Neu5Ac(a2-8)Neu5Ac(a2-3)[Gal(b1-3)GalNAc(b1-4)]Gal(b1-4)Glc
# Summary of the method: as §1
# [42] = target: Neu5Ac(a2-8)Neu5Gc(a2-3)Gal(b1-4)GlcNAc
# Summary of the method: as §1
binder,measurement,setting,value
B1,glycan array binding signal (z-score),Fuc(a1-2)Gal(b1-3)GalNAc,-0.169
same,glycan array binding signal (z-score),[1],-0.072
same,glycan array binding signal (z-score),[2],-0.206
same,glycan array binding signal (z-score),[3],-0.253
same,glycan array binding signal (z-score),[4],-0.209
same,glycan array binding signal (z-score),[5],-0.027
same,glycan array binding signal (z-score),[6],-0.285
same,glycan array binding signal (z-score),Fuc(a1-2)[Gal(a1-3)]Gal,-0.213
same,glycan array binding signal (z-score),[7],-0.241
same,glycan array binding signal (z-score),[8],-0.208
same,glycan array binding signal (z-score),[9],-0.256
same,glycan array binding signal (z-score),[10],-0.19
same,glycan array binding signal (z-score),[11],-0.201
same,glycan array binding signal (z-score),Gal(b1-3)Gal,2.85
same,glycan array binding signal (z-score),Gal(b1-3)Gal(b1-4)GlcNAc,5.79
same,glycan array binding signal (z-score),[12],5.79
same,glycan array binding signal (z-score),[13],5.59
same,glycan array binding signal (z-score),Gal(b1-3)GalNAc(b1-3)Gal,11
same,glycan array binding signal (z-score),[14],4.75
same,glycan array binding signal (z-score),[15],7.99
same,glycan array binding signal (z-score),[16],4.82
same,glycan array binding signal (z-score),Gal(b1-3)GlcNAc,-0.104
same,glycan array binding signal (z-score),[17],-0.207
same,glycan array binding signal (z-score),[18],1.21
same,glycan array binding signal (z-score),[19],4.18
same,glycan array binding signal (z-score),Gal(b1-4)Glc,-0.199
same,glycan array binding signal (z-score),[20],-0.246
same,glycan array binding signal (z-score),[21],0.068
same,glycan array binding signal (z-score),[22],5.02
same,glycan array binding signal (z-score),[23],0.23
same,glycan array binding signal (z-score),[24],5.53
same,glycan array binding signal (z-score),Gal6P(b1-4)GlcNAc,-0.241
same,glycan array binding signal (z-score),GalNAc(b1-3)Gal,-0.245
same,glycan array binding signal (z-score),[25],-0.251
same,glycan array binding signal (z-score),GalNAc(b1-4)Gal(b1-4)Glc,-0.213
same,glycan array binding signal (z-score),[26],-0.234
same,glycan array binding signal (z-score),[27],-0.237
same,glycan array binding signal (z-score),[28],-0.197
same,glycan array binding signal (z-score),[29],-0.232
same,glycan array binding signal (z-score),GlcNAc(b1-3)Fuc,-0.233
same,glycan array binding signal (z-score),[30],-0.225
same,glycan array binding signal (z-score),GlcNAc(b1-3)Man,-0.232
same,glycan array binding signal (z-score),GlcNAc(b1-4)GlcNAc,-0.23
same,glycan array binding signal (z-score),[31],-0.06
same,glycan array binding signal (z-score),[32],-0.256
same,glycan array binding signal (z-score),[33],-0.21
same,glycan array binding signal (z-score),[34],-0.196
same,glycan array binding signal (z-score),[35],-0.228
same,glycan array binding signal (z-score),Neu5Ac(a2-3)Gal(b1-4)Glc,-0.257
same,glycan array binding signal (z-score),[36],-0.189
same,glycan array binding signal (z-score),Neu5Ac(a2-6)Gal,-0.228
same,glycan array binding signal (z-score),[37],-0.234
same,glycan array binding signal (z-score),[38],-0.258
same,glycan array binding signal (z-score),[39],1.19
same,glycan array binding signal (z-score),[40],-0.257
same,glycan array binding signal (z-score),[41],0.014
same,glycan array binding signal (z-score),[42],-0.241
